According to PubChem BioAssay AID602449 (Sanford-Burnham Center for Chemical Genomics, 2012):
In all, about 360,000 compounds went through this assay and about 5,000 (1.4%) were called active.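 Rule for the calls: active = inhibition of 50% or more, scaled per plate between neutral and stimulator controls; inactive = the rest.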 The entries come from a sample that favours actives as a whole.

experiment: mitochondrial permeability transition pore inhibitors, primary screen, biochemical, isolated mouse mitochondria, absorbance (AID 602449); details: Ca2+ swelling absorbance, 30 min, at 10 µM, hits give high values;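 note: 0% = DMSO wells given calcium and 100% = 1 mM EGTA wells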

**Q.** With `O=C1C2CCN(CC2)C1(CO)CO` as the compound, how does the inhibition read?
**A.** -0.5% (inactive)

**Q.** For `O=Cc1cn(Cc2ccc(F)cc2Cl)c2ccccc12`, which inhibition is on record?
**A.** 60.7% (active)

**Q.** Which inhibition does the source give for `O=C1/C(=C\c2ccc3c(c2)OCO3)N2CCC1CC2` here?
**A.** -0.8% (inactive)

**Q.** For `Cc1ccc(C2CN(C)CC2C(=O)c2ccc(F)cc2)cc1` (stereo not given), which inhibition is on record?
**A.** -0.4% (inactive)

**Q.** With `c1ccc(C2NCc3ccccc3-n3cccc32)cc1` (stereo not given) as the compound, how does the inhibition read?
**A.** 0.4% (inactive)

**Q.** For `CC(Cc1ccccc1)NCCC(c1ccccc1)c1ccccc1` (stereo not given), which inhibition is on record?
**A.** 104% (active)

**Q.** Which inhibition does the source give for `CC(=CCOc1ccc2ccc(=O)oc2c1)C1=CC(=O)C(C)(C)O1` here?
**A.** 1.5% (inactive)

**Q.** Which inhibition does the source give for `COc1ccc2c(c1)[C@]13CCCCC1C(C2)N(C)CC3` (stereo not given in full) here?
**A.** -3% (inactive)

**Q.** For `C=CCn1c(O)c(/C=N/N2CCOCC2)c(=O)[nH]c1=S`, which inhibition is on record?
**A.** -1.7% (inactive)

**Q.** For `Cn1c(O)c(C=NCCCC(=O)O)c(=O)n(C)c1=O`, which inhibition is on record?
**A.** 1.1% (inactive)

**Q.** Which inhibition does the source give for `CSc1ccc(C(=O)C2CCCN(Cc3ccn[nH]3)C2)cc1` (stereo not given) here?
**A.** 1.7% (inactive)

**Q.** Which inhibition does the source give for `O=c1c2ccccc2nc(-c2ccc(Cl)cc2Cl)n1-c1ccncc1` here?
**A.** 0.3% (inactive)

**Q.** With `CCCCC(=O)N/N=C/c1c(O)n(CCC2=CCCCC2)c(=O)[nH]c1=O` as the compound, how does the inhibition read?
**A.** -4.5% (inactive)

**Q.** With `CC(=O)NCC1=C(c2ccc3ccccc3c2)C[C@@H]2CC[C@H]1N2Cc1ccco1` as the compound, how does the inhibition read?
**A.** -0.6% (inactive)

**Q.** With `CCOc1cccc(=NC2CCCCC2)c2c(C)[nH]c(C)c12` as the compound, how does the inhibition read?
**A.** 62.7% (active)

**Q.** With `O=C(NCC1=C(c2ccc3ccccc3c2)C[C@@H]2CC[C@H]1N2Cc1ccco1)c1cccs1` as the compound, how does the inhibition read?
**A.** -1.7% (inactive)

**Q.** Which inhibition does the source give for `COc1ccc(C2NCc3ccc4c(c3-n3cccc32)OCO4)cc1OC` (stereo not given) here?
**A.** 68% (active)

**Q.** With `Cc1ccnc(-n2c(C)cc(/C=C3\C(=O)NC(=S)N(C)C3=O)c2C)c1` as the compound, how does the inhibition read?
**A.** 6.4% (inactive)

**Q.** With `CCN(CC)C(=O)c1ccc(NC(=O)c2sccc2-c2ccccc2)cc1` as the compound, how does the inhibition read?
**A.** 0.3% (inactive)

**Q.** For `Cn1c(O)c(C=Nc2ccc3c(c2)CCC3)c(=O)n(C)c1=O`, which inhibition is on record?
**A.** -1.3% (inactive)

**Q.** For `O=C(CN1CCCCC1)Nc1ccc(Br)cc1C(=O)c1ccccc1Cl`, which inhibition is on record?
**A.** 1.1% (inactive)

**Q.** Which inhibition does the source give for `O=C(Nc1cccc2ccccc12)N1CCC2(CC1)OCCO2` here?
**A.** 0.6% (inactive)

**Q.** Which inhibition does the source give for `C[C@H]1CN([C@@H](C)CO)C(=O)CCCn2nncc2CO[C@H]1CN(C)C(=O)Oc1ccccc1` here?
**A.** 0.9% (inactive)

**Q.** With `O=C(CCCn1c(=O)[nH]c2cc(Cl)ccc2c1=O)N1CCC2(CC1)OCCO2` as the compound, how does the inhibition read?
**A.** 1.1% (inactive)

**Q.** Which inhibition does the source give for `CCCCCCCCCCCCn1ccc(=N)cc1` here?
**A.** 68.6% (active)

**Q.** Which inhibition does the source give for `CCC(=NCCCO)c1c(O)n(-c2ccc(OC)cc2)c(=O)[nH]c1=O` here?
**A.** 2.3% (inactive)

**Q.** Which inhibition does the source give for `CCOc1ccc(C2SCC(=O)Nc3c2c(C)nn3C2CCOC(C)(C)C2)cc1` (stereo not given) here?
**A.** 0.4% (inactive)

**Q.** For `CCCCC(=O)N/N=C/c1c(O)n(CC)c(=S)n(CC)c1=O`, which inhibition is on record?
**A.** 58% (active)

**Q.** For `COc1ccc(-c2nc(CS(=O)CC(=O)N3CCC4(CC3)OCCO4)c(C)o2)cc1` (stereo not given), which inhibition is on record?
**A.** 1% (inactive)

**Q.** Which inhibition does the source give for `CCN(CC)CCOC(=O)c1cc2cc(COC)ccc2o1` here?
**A.** -3.6% (inactive)

**Q.** Which inhibition does the source give for `Cc1cccc(-n2c(O)c(C=NC34CN5CN(CN(C5)C3)C4)c(=O)[nH]c2=O)c1` here?
**A.** 2.5% (inactive)

**Q.** For `CCCCn1c(O)c(C(CC)=NCc2ccco2)c(=O)[nH]c1=O`, which inhibition is on record?
**A.** -0.1% (inactive)

**Q.** With `Cc1ccsc1C(=O)C1CCCN(Cc2ccc(O)cc2)C1` (stereo not given) as the compound, how does the inhibition read?
**A.** 0.1% (inactive)

**Q.** With `CCCCCCN=C(CC)c1c(O)n(CCCC)c(=O)[nH]c1=O` as the compound, how does the inhibition read?
**A.** 79.8% (active)

**Q.** For `COc1c(O)ccc2c1-c1c3c(cc4c1C(C2)N(C)CC4)OCO3` (stereo not given), which inhibition is on record?
**A.** -0.5% (inactive)
